Measurements from PubChem BioAssay (EPA / NIEHS).
Activity calls are given as the source filed them. The calls were made as follows: active = hit-call score of the fitted dose curve at least 0.9, where 1 is the maximum; inactive = score below 0.9.

Read-out: Interferon-gamma inducible Protein 10 (IP10), CXCL10 (gene 3627)
Experiment: BSK_hDFCGF_IP10: BioMAP Diversity Plus: hDFCGF Assay for Interferon-gamma inducible Protein 10 (IP10) Biomarker Activity (AID 2283053)
Conditions: primary human foreskin fibroblasts; actives raise or lower the signal
Method: BSK_hDFCGF is a cell-based, multiplexed-readout assay that uses foreskin fibroblast, a human skin primary cell, with measurements taken at 24 hours after chemical dosing in a 96-well plate.BSK_hDFCGF_IP10 is an assay component measured in the BSK_hDFCGF assay. It measures IP-10 antibody related to regulation of gene expression using ELISA technology.Data from the assay component BSK_hDFCGF_IP10 was analyzed into 1 assay endpoint. This assay endpoint, BSK_hDFCGF_IP10, was analyzed with bidirectional fitting relative to DMSO as the negative control and baseline of activity. Using a type of binding reporter, gain or loss-of-signal activity can be used to understand changes in the signaling as they relate to the gene CXCL10. Furthermore, this assay endpoint can be referred to as a primary readout, because this assay has produced multiple assay endpoints where this one serves a signaling function. To generalize the intended target to other relatable targets, this assay endpoint is annotated to the cytokine intended target family, where the subfamily is chemotactic factor.
The levels of cell surface (or secreted, indicated by the prefix "s") biomarker endpoints were measured by ELISA. Overt cytotoxicity to cells in confluent adherent cultures (all systems other than the BT system) was assessed by measuring total protein levels using sulforhodamine B (SRB) staining in parallel cultures at the time of biomarker measurements, indicated as SRB endpoints. For proliferation assays for adherent cell types, individual cell types are cultured at sub-confluence and relative cell numbers quantified by SRB staining at time points optimized for each system (48 h: 3C and CASM3C systems; 72 h: BT and HDF3CGF systems; 96 h: SAg system). SRB was performed by staining cells with 0.1% SRB after fixation with 10% TCA and reading wells at 560 nm.Viability and proliferation of PBMC (T cells) was quantified by Alamar Blue reduction for the SAg and BT systems. For PBMC viability (referred to as PBMC Cytotoxicity within the assay endpoint names), cells were plated (75,000/well in a 96-well plate) and then chemical samples added for 1 h before addition of activators, SEB and TSST-1 (20 ng/mL final concentration each). Cells were incubated for 90 h. Then, Alamar Blue (20 uL/well) (Invitrogen, Cat DAL1100) was added for 6 h, and the plates were read with a fluorescence microplate reader at 546/580 nm (excitation/emission). For PBMC proliferation, cells were plated and activated as above but incubated for only 16 h prior to addition of Alamar Blue. Plates were read after 6 h.

Structure (SMILES) | outcome | AC50
CCNc1ccccc1 | inactive | –
O=C(NS(=O)(=O)/C=C/c1ccccc1)c1ccc(F)cc1Cl | inactive | –
CCOC(=O)CC(CC(=O)OCC)(OC(C)=O)C(=O)OCC | inactive | –
CCc1cc(SCc2sc(-c3ccc(C(F)(F)F)cc3)nc2CN2CCN(c3ccc(OC)cc3)CC2)ccc1OCC(=O)O | – | 2.18 µM (active)
O=C(CCCCCCCCc1cccnc1)N1CCC(C=C(c2ccccc2)c2ccccc2)CC1 | – | 9 µM (active)
CCCCCCCCO | inactive | –
Cc1ccc(O)cc1 | inactive | –
CCCC(=O)OCC | inactive | –
CCCCCCCCCCCCc1ccccc1 | inactive | –
CN(C)c1ccc(N=NS(=O)(=O)O)cc1 | inactive | –
Cc1c(-c2cccnc2)c2ccccc2n1CCCCC(=O)O | inactive | –
CC(C)=CCC/C(C)=C/CO | inactive | –
C=CC(=C)CCC=C(C)C | inactive | –
CCCCC(CC)COC(=O)CCCCCCCCC(=O)OCC(CC)CCCC (stereo not given) | – | 6.18 µM (active)
Cc1ccc(N)cc1O | inactive | –
On1ccccc1=S | – | 0.422 µM (active)
O=C(O)CCN(C1(C(=O)NO)CCCC1)S(=O)(=O)c1ccc(Oc2ccc(F)cc2)cc1 | inactive | –
CCCCC(CC)COC(=O)c1ccc(C(=O)OCC(CC)CCCC)cc1 (stereo not given) | inactive | –
CC(=O)OC[C@H]1O[C@@](COC(C)=O)(O[C@H]2O[C@H](COC(C)=O)[C@@H](OC(C)=O)[C@H](OC(C)=O)[C@H]2OC(C)=O)[C@@H](OC(C)=O)[C@@H]1OC(C)=O | inactive | –
CCCCCCc1ccc(O)cc1O | – | 29.8 µM (active)

Structure (SMILES) | outcome | AC50
CC(C)CCCCCCOC(=O)c1ccc(C(=O)OCCCCCCC(C)C)c(C(=O)OCCCCCCC(C)C)c1 | inactive | –
CC(C)=CCCC(C)CCO (stereo not given) | inactive | –
CCOCCOCCOCCO | inactive | –
Cn1c(=O)cc(Oc2ccc(F)cc2F)c2cnc(NCC(C)(C)O)nc21 | – | 1.15 µM (active)
O=P(OC(CCl)CCl)(OC(CCl)CCl)OC(CCl)CCl | inactive | –
O=C(O)CC(O)C(=O)O (stereo not given) | inactive | –
CC1(C)C(=O)N(Br)C(=O)N1Br | inactive | –
O=c1n(CC2CO2)c(=O)n(CC2CO2)c(=O)n1CC1CO1 (stereo not given) | inactive | –
C[C@](N)(Cc1ccc(O)c(O)c1)C(=O)O | – | 23.2 µM (active)
CNCc1ccc(NC(=O)c2c[nH]c3c2C(=O)CCC3)cc1 | inactive | –
Oc1ccc2c(c1)-c1ccccc1C2 | inactive | –
CC(C)CCO | inactive | –
O=C1OC(=O)C2C3C=CC(C3)C12 (stereo not given) | inactive | –
CCCCCCCCCCCCCCCO | inactive | –
O=C(OC[C@H]1O[C@@H](OC(=O)c2cc(O)c(O)c(OC(=O)c3cc(O)c(O)c(O)c3)c2)[C@H](OC(=O)c2cc(O)c(O)c(OC(=O)c3cc(O)c(O)c(O)c3)c2)[C@@H](OC(=O)c2cc(O)c(O)c(OC(=O)c3cc(O)c(O)c(O)c3)c2)[C@@H]1OC(=O)c1cc(O)c(O)c(OC(=O)c2cc(O)c(O)c(O)c2)c1)c1cc(O)c(O)c(OC(=O)c2cc(O)c(O)c(O)c2)c1 | – | 0.986 µM (active)
COc1ccc(-n2nc(C(F)F)cc2-c2ccc(S(C)=O)cc2)cc1 (stereo not given) | inactive | –
O=C(O)c1cc(N=Nc2ccc(S(=O)(=O)Nc3ccccn3)cc2)ccc1O | inactive | –
Cn1c(=O)c2c(ncn2C)n(C)c1=O | inactive | –
COc1ccc2sc(C(=O)Nc3nnn[nH]3)c(OC(C)C)c2c1 | – | 13.6 µM (active)
CC(C)CCCCCCCOC(=O)CCCCC(=O)OCCCCCCCC(C)C | inactive | –
